High-throughput results as filed in PubChem.
JMJD2A Tudor inh = inhibitors of human JMJD2A Tudor domain; O75164; AlphaScreen JMJD2A-Tudor / H3K4me3 peptide binding; Potency, µM (titrated, usually from 114 µM), without a hit: at the highest dose activity change, negative = inhibition, most hits filed as inhibitors; 390,000 compounds, 4.4% hits; AID 504339; also: % is scaled to controls: 0 for no effect and ±100 for the full control effect; nearly all actives have a fitted effect of over 50% in size
HP1b chromo inh = inhibitors of HP1-beta chromodomain binding to methylated histone tails | P83916 | AlphaScreen HP1-beta / biotin-H3K9me3 peptide binding | Potency, µM (series often up to 114 µM), inactives show at the top dose activity change, negative = inhibition, actives largely listed as inhibitors | 390,000 compounds, 0.56% hits; also: nearly all actives have a fitted effect of over 70% in size
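AlphaScreen: HP1-beta (50 nM) preformed 30 min with biotin-H3(1-18)K9me3 peptide (50 nM) in PBS pH 7.4, 0.01% Tween-20. Compound added for 30 min at RT, then streptavidin donor/nickel chelate acceptor beads (10 ug/mL) for 30 min.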
PLK1 PBD inh = inhibitors of human PLK1 polo-box domain binding; 360,000 compounds, 2.8% hits; P53350; Plk1 PBD binding of FITC phosphopeptide, fluorescence polarization; AID 720504; Potency, µM, inactives show max response, negative = inhibition, hits mostly inhibitors; also: series mostly up to about 57 µM; % is scaled to controls: 0 for no effect and ±100 for the full control effect; nearly all actives have a fitted effect of over 65% in size
VDR inhibitor = vitamin D3 receptor (human) inhibition; P11473; VDR-SRC2-3 peptide fluorescence polarization, 2 h; Potency, µM, without a hit: max response, negative = inhibition, actives largely listed as inhibitors; 400,000 compounds, 0.93% hits; AID 504847; also: % is scaled to controls: 0 for no effect and ±100 for the full control effect
Target sequence (P11473 whole entry, looked up): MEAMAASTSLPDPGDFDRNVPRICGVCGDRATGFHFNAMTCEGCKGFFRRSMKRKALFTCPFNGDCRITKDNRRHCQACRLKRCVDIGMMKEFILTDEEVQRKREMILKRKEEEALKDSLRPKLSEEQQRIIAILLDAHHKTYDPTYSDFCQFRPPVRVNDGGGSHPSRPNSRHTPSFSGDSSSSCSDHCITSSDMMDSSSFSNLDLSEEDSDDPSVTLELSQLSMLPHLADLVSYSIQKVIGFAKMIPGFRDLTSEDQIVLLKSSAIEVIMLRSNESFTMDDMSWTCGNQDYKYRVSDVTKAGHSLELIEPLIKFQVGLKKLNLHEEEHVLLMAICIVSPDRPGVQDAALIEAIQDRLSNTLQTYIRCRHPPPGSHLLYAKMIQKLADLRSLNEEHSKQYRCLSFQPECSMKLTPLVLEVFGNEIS
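After 23 nl compound addition and a short centrifugation, plates sat for 2 hours at ambient temperature; polarization of fluorescence then indicated loss of VDR binding to peptide SRC2-3.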
BAZ2B block = BAZ2B (human) inhibition; AlphaScreen BAZ2B-H3K14Ac peptide displacement; 360,000 compounds, 4.4% hits; Q9UIF8; Potency, µM (titrated, usually from 114 µM), for inactives: top-dose activity change, negative = inhibition, actives largely listed as inhibitors; AID 504333; also: % is scaled to controls: 0 for no effect and ±100 for the full control effect; nearly all actives have a fitted effect of over 60% in size
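In this displacement format the biotinylated H3(5-23) peptide acetylated at Lys14 serves as ligand at 50 nM, with BAZ2B at 50 nM in PBS pH 7.4 containing 0.01% Tween-20. Donor and acceptor beads are 10 ug/mL final.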
G9a inh = G9a (human) methyltransferase inhibition | Q96KQ7 | G9a H3K9 monomethylation, AlphaScreen, 2 h | Potency, µM (series often up to 102 µM), inactives show at the highest dose activity, negative = inhibition, usual class: inhibitors | 350,000 compounds, 8.8% hits | AID 504332; also: % is scaled to controls: 0 for no effect and ±100 for the full control effect; nearly all actives have a fitted effect of over 75% in size
Target sequence (Q96KQ7 913-1193 limits assumed): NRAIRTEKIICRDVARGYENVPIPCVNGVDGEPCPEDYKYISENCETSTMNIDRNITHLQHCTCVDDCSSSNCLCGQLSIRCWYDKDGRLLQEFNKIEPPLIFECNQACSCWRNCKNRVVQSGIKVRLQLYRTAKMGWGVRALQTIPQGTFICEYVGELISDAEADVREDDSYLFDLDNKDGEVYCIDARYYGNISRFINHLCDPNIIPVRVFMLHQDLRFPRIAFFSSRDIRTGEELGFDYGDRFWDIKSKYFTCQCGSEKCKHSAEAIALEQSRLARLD
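AlphaScreen read-out: biotin-H3K9 peptide (500 nM) methylation by 20 nM enzyme with 20 uM SAM, 2 h at room temperature after 15 min compound preincubation; anti-monomethyl H3K9 antibody plus donor/acceptor beads, 10 min dark.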
Active calls of the source: *; ? = inconclusive; · = no result given; ! = not active in a repeat; [ ] = remark or other dose. Hits are enriched below; roughly 11% of the tested compounds scored in any of these assays. Calls follow the shape of the dose curve; as a rule, active = well fitted curve in the direction sought with a large enough effect; inconclusive = small, poorly fitted or top-dose-only effect, or another doubt; inactive = no such curve, though single readings can be large; an effect the other way counts as inactive or inconclusive. Potency is read from the fitted curve at half-maximal effect.

SMILES	JMJD2A Tudor inh	HP1b chromo inh	PLK1 PBD inh	VDR inhibitor	BAZ2B block	G9a inh
COc1ccc(CCNC(=O)C(C(=O)c2ccccc2)n2ccccc2=O)cc1OC (stereo unspecified)	-11%	28%	-5%	-11%	-9%	?
Cc1ccc(C)c(S(=O)(=O)N/N=C/c2ccc(F)cc2)c1	-22%	27%	-18%	-4%	-4%	11µM*
Cc1ccccc1-c1cc(N2CCNCC2)ncn1	·	·	·	45µM*	·	-1%[0.501 µM]
CCN(CC)c1ccc(/C=C2\SC(=O)N(C(C)C)C2=O)o1	-35%	-11%	63%	32µM*	?	7.1µM*
CN(C(=O)CSc1nc(-c2ccccc2)cn1N)C(c1ccccc1)c1ccccc1	?	-26%	-8%	-14%	45µM*	18µM*
Cc1noc(C)c1-c1ccc2ncnc(NCc3ccccc3Cl)c2c1	-23%	·	·	·	·	·
COc1ccc(/C=C/C(=O)N/C(=C\c2ccco2)C(=O)NCCc2nc3ccccc3[nH]2)cc1	?	-11%	2%	-10%	?	45µM*
O=C1CC(N(O)C2CC(=O)N(Cc3ccccc3)C2=O)C(=O)N1Cc1ccccc1 (stereo unspecified)	-24%[57.1 µM]	-25%	24µM*	?	2%	·
CC(=O)Nc1cccc(C(=O)/C=C/c2ccco2)c1	-12%	6%	-22%	-20%	-2%	14µM*
CCC(C)(C(=O)NC1CCCC1)N(C(=O)CC1NC(=O)NC1=O)c1ccc(C)cc1 (stereo unspecified)	-12%	29%	-1%	7%	7%	3%[59 µM]
COc1ccccc1/C=C/C=N/NC(=O)CCC1C(=O)NN=C1C (stereo unspecified)	-35%	9%	27µM*	-29%	3%	-1%
CCCN(C(=O)Cc1nc(-c2ccc(OC)cc2)no1)c1ccccc1C	3%	36%	·	0%	12%	?
CC1CCC(NC(=O)CSc2nnnn2C)CC1 (stereo unspecified)	-6%	37%	-14%	-19%	-3%	-27%[59 µM]
CN(C)S(=O)(=O)Nc1cc(Cl)cc(Cl)c1	40µM*	-2%	30µM*	7%	-10%	-12%[59 µM]
O=C(N/N=C/c1ccc([N+](=O)[O-])o1)C1CC1	?	24%	-14%	4%	50µM*	?
CNC(=S)N/N=C/c1cc(C)ccc1C	-19%	12%	2%	3%	-33%	2%
Cc1cc(C)cc(OCC(=O)N(Cc2ccc(C)o2)C2CCS(=O)(=O)C2)c1 (stereo unspecified)	-32%	-21%	·	8%	-27%	-43%[59 µM]
CCOC(=O)c1c(C)c(-c2ccccc2)n(CC(=O)NCc2ccccc2)c1C	-11%	28%	·	-1%	-16%	9%[59 µM]
CCNC(=S)N/N=C(\C)c1cccc(OC)c1	-2%	48%	-2%	-17%	-34%	-33%
Cc1ccc(N/N=C/c2ccc(N3CCOCC3)cc2)cc1C	40µM*	79µM*	-14%	-5%	?	2.5µM*
CCOC(=O)Oc1c(OC)cc(C(=O)O[C@@H]2C[C@@H]3CN4CCc5c([nH]c6cc(OC)ccc56)[C@H]4C[C@@H]3[C@H](C(=O)OC)[C@H]2OC)cc1OC	?	11%	20%	22%	?	8.9µM*
Cn1c(=O)c2c(nc(N3CCOCC3)n2Cc2c(F)cccc2Cl)n(C)c1=O	-4%	28%	0%	9%	-3%	10%
O=C(NCCC(F)(F)F)C1Cc2c(-c3ccccc3Oc3ccccc3)ccnc2O1 (stereo unspecified)	·	·	-5%	·	·	·
CCC(=O)/C=C1\Sc2ccc(OC)cc2N1CCO	-13%	52%	-9%	6%	8%	-22%[59 µM]
CCOC(=O)c1[nH]c2ccccc2c1NC(=S)Nc1ccccc1C	-34%	-9%	?	-28%	-38%	32µM*
SMILES	JMJD2A Tudor inh	HP1b chromo inh	PLK1 PBD inh	VDR inhibitor	BAZ2B block	G9a inh
Cc1cccc2cccnc12	-12%	75%	-3%	14%	13%	0%[0.501 µM]
Cc1ccc(C(=O)Nc2ccccc2C(=O)NC(Cc2c[nH]c3ccccc23)C(=O)O)cc1 (stereo unspecified)	-23%	-24%	?	-3%	79µM*	23%[12.7 µM]
COc1ccc(OC)c(-n2c(=S)[nH]c3cc(C(=O)NCCCN4CCCC4=O)ccc3c2=O)c1	·	·	·	·	-34%	28µM*
Cc1noc(C)c1-c1nc(N(C)C)c2ccccc2n1	·	·	·	?	·	3%[0.501 µM]
CCC(C)(C)C1CCC(=NNS(=O)(=O)c2ccc(C)c([N+](=O)[O-])c2)CC1 (stereo unspecified)	2%[57.1 µM]	39%	-21%	-18%	-29%	13µM*
C[n+]1cnc(-c2ccccc2)cc1-c1ccccc1	22µM*	?	?	1%	-3%	?
COc1ccc(OC)c2sc(N(CCN(C)C)C(=O)c3ccc4ccccc4c3)nc12	?	-19%[57 µM]	-16%	-2%	?	16µM*
CC(=O)NS(=O)(=O)c1cccnc1Nc1cccc(Cl)c1	-2%	21%	-3%	11%	-3%	-24%[2.33 µM]
COc1ccc(-c2cc(C)no2)cc1S(=O)(=O)NCc1cccs1	-21%	15%	·	16%	0%	-1%[59 µM]
COc1ccc(NC(=S)NC(=O)/C=C/c2ccco2)c(OC)c1	?	-4%	-12%	-11%	-24%	13%[0.501 µM]
Cc1cc(C)n(-c2ccc(C(=O)OCC(=O)Nc3ccccc3F)cc2)n1	-17%	35%	-5%	-20%	·	·
O=C(Oc1ccc2ccc(O)cc2c1)C1CCCCC1	?	?	4.2µM*	?	-22%	-28%
N#C/C(=C(/O)c1ccc([N+](=O)[O-])cc1)c1nnc2n1CCCCC2	28µM*	22%	-6%	13%	?	50µM*
NNc1nc2sc3c(c2c(=O)n1Cc1ccccc1)CCC3	-32%	-18%	-10%	6%	-23%	?
CCn1cc(CCC(=O)O)c(C)n1	-15%	20%	-21%	-14%	5%	45µM*
Cc1cc2c(c(=O)n1Cc1ccccc1)C1O[C@](c3ccsc3)(Cc3ccccc31)O2	·	·	·	·	10%[22.9 µM]	·
Cc1nn(-c2ccc(F)cc2)c(Cl)c1/C=C1\C(=O)Nc2ccccc21	-8%	12%	-2%	-2%	-24%	-51%[59 µM]
CC(NC(=O)COC(=O)c1cc([N+](=O)[O-])ccc1N1CCOCC1)c1ccc(F)cc1 (stereo unspecified)	?	9%	-7%	11%	50µM*	?
CCS(=O)(=O)N1CCN(Cc2c[nH]c3ccccc23)CC1	1.1µM*	?	5%	-19%	56µM*	14µM*
O=C(COC(=O)COc1ccccc1)NCCC1=CCCCC1	-6%	34%	-6%	5%	-1%	3%[59 µM]
CCOC(=O)c1ccc(NC(=O)CC2C(=O)N(c3ccc(C)cc3)C(=O)N2C2CCCC2)cc1 (stereo unspecified)	0%	34%	·	-4%	-18%	-28%[59 µM]
